Data: PubChem BioAssay (EPA / NIEHS)
Several values for one entry are separate records, joined by “and”; a condition that tells them apart may be missing. Identical values can stand only once. Records with an inconclusive call do not appear. Activity calls are given as the source filed them. The calls were made as follows, unless noted: active = hit-call score of the fitted dose curve at least 0.9, where 1 is the maximum; inconclusive = response in the unintended direction; inactive = score below 0.9.

Tests used:
[1] = target: human Peroxisome Proliferator-activated Receptor alpha (PPARa), PPARA (gene 5465) (UniProt Q07869); assay: ATG_PPARa_TRANS: Attagene TRANS-FACTORIAL HepG2 Assay for human Peroxisome Proliferator-activated Receptor alpha (PPARa) (AID 2283001)
In short: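 Exposure: 24 h, transiently transfected HepG2 cells. Endpoint: GAL4-UAS reporter mRNA, RT-PCR with capillary electrophoresis fluorescence. Baseline: DMSO; increases fitted.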

[2] = target: human Retinoid X Receptor beta (RXRb), RXRB (gene 6257) (UniProt P28702); assay: ATG_RXRb_TRANS: Attagene TRANS-FACTORIAL HepG2 Assay for human Retinoid X Receptor beta (RXRb) (AID 2283013)
In short: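 After a 24 h incubation with test chemical, transfected HepG2 cells carrying NR-Gal4 fusions and GAL4-UAS reporter transcription units yield RNA whose reporter cDNA is FAM-labelled, HpaI-cut and sized by capillary electrophoresis; increases over DMSO are scored.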

[3] = target: Nuclear receptor subfamily 1 group I member 2 (Homo sapiens) (UniProt O75469); assay: ATG_PXR_TRANS: Attagene TRANS-FACTORIAL HepG2 Assay for human Pregnane X Receptor (PXR) (AID 2283008)
In short: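 Transactivation by exogenous PXR–GAL4 fusion measured as reporter transcript induction after 24 h compound treatment of transfected human HepG2 cells. Read-out via RT-PCR and capillary electrophoresis of labelled fragments, fitted upward relative to DMSO.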

[4] = target: human RAR-related Orphan Receptor beta (RORb), RORB (gene 6096) (UniProt Q92753); assay: ATG_RORb_TRANS: Attagene TRANS-FACTORIAL HepG2 Assay for human RAR-related Orphan Receptor beta (RORb) (AID 2283010)
In short: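 Multiplexed transcription-factor reporter assay: HepG2 cells transiently carrying NR-Gal4/GAL4-UAS constructs, 24 h treatment, mRNA quantified by RT-PCR plus capillary electrophoresis fluorescence; activity scored as induction over DMSO.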

[5] = target: human RAR-related Orphan Receptor gamma (RORg), RORC (gene 6097) (UniProt P51449); assay: ATG_RORg_TRANS: Attagene TRANS-FACTORIAL HepG2 Assay for human RAR-related Orphan Receptor gamma (RORg) (AID 2283011)
In short: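 Transient MRTU transfection of HepG2 (TRANS format, exogenous NR-Gal4 chimera). 24 h dosing. Total RNA → oligo(dT) RT → PCR → 6-FAM labelling → HpaI cut → CE. Gain vs DMSO.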

[6] = target: human Thyroid Receptor alpha (THRa1), THRA (gene 7067) (UniProt P10827); assay: ATG_THRa1_TRANS: Attagene TRANS-FACTORIAL HepG2 Assay for human Thyroid Receptor alpha (THRa1) (AID 2283014)
In short: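 Transient HepG2 transfection, NR-Gal4 chimera driving GAL4-UAS reporters; 24 h compound exposure; total RNA, oligo(dT) RT, PCR, fluorescent primer extension, capillary electrophoresis. Upward direction vs DMSO control.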

[7] = target: human Peroxisome Proliferator-activated Receptor delta (PPARd), PPARD (gene 5467) (UniProt Q03181); assay: ATG_PPARd_TRANS: Attagene TRANS-FACTORIAL HepG2 Assay for human Peroxisome Proliferator-activated Receptor delta (PPARd) (AID 2283002)
In short: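 HepG2 cells transiently transfected with multiplexed GAL4-UAS reporter units and exogenous chimeric NR-Gal4 proteins; 24 h compound exposure. Reporter mRNA measured by RT-PCR, 6-FAM labelling, HpaI digestion and capillary electrophoresis; gain of signal versus DMSO.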

[8] = read-out: Intercellular Adhesion Molecule 1 (ICAM1), ICAM1 (gene 3383); assay: BSK_3C_ICAM1: BioMAP Diversity Plus: 3C Assay for Intercellular Adhesion Molecule 1 (ICAM1) Biomarker Activity (AID 2283003; active = hit-call score of the fitted dose curve at least 0.9, where 1 is the maximum; inactive = score below 0.9); details: primary human endothelial cells (HUVEC); actives raise or lower the signal
In short: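 Using DMSO as baseline, bidirectional curve fitting was applied to ICAM-1 ELISA signals from HUVEC in the 3C system, measured 24 h after compound addition.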

[9] = BSK_3C_Proliferation: Cell Proliferation Assessment in the BioMAP Diversity Plus: 3C Assay (AID 2283006; active = hit-call score of the fitted dose curve at least 0.9, where 1 is the maximum; inactive = score below 0.9;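 as to AC50: potency may reflect either rise or fall in cell number versus DMSO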); details: primary human endothelial cells (HUVEC)
In short: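 Measured here: sulforhodamine B (0.1%) staining of TCA-fixed sub-confluent umbilical vein endothelial cultures 48 h post-dosing, absorbance 560 nm. DMSO served as negative control and baseline; both signal gain and loss were modelled.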

[10] = target: Peroxisome proliferator-activated receptor gamma (Homo sapiens) (UniProt P37231); assay: ATG_PPARg_TRANS: Attagene TRANS-FACTORIAL HepG2 Assay for human Peroxisome Proliferator-activated Receptor-gamma (PPARg) (AID 2283007)
In short: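 Gain-of-signal endpoint relative to DMSO, derived from reporter mRNA levels quantified by RT-PCR and capillary electrophoresis. Cells were HepG2 transiently expressing a chimeric NR-Gal4 construct with GAL4-UAS reporters, exposed to chemicals for 24 h.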

[11] = target: Retinoic acid receptor RXR-alpha (Homo sapiens) (UniProt P19793); assay: ATG_RXRa_TRANS: Attagene TRANS-FACTORIAL HepG2 Assay for human Retinoid X Receptor alpha (RXRa) (AID 2283012)
In short: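 Chimeric NR-GAL4 trans-activation in HepG2, 24 h treatment; reporter transcripts quantified by fluorescence on capillary electrophoresis, analysed for upward change from DMSO.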

[12] = read-out: E-selectin (Homo sapiens) (UniProt P16581); assay: BSK_3C_Eselectin: BioMAP Diversity Plus: 3C Assay for Eselectin Biomarker Activity (AID 2283015; active = hit-call score of the fitted dose curve at least 0.9, where 1 is the maximum; inactive = score below 0.9); details: primary human endothelial cells (HUVEC); actives raise or lower the signal
In short: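 HUVEC, 3C stimulation; compound exposure 24 h; E-selectin by ELISA; gain- or loss-of-signal fitted bidirectionally vs DMSO baseline.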

[13] = read-out: Interleukin-1 alpha (IL1a), IL1A (gene 3552); assay: BSK_BE3C_IL1a: BioMAP Diversity Plus: BE3C Assay for Interleukin-1 alpha (IL1a) Biomarker Activity (AID 2283016; active = hit-call score of the fitted dose curve at least 0.9, where 1 is the maximum; inactive = score below 0.9); details: primary human bronchial epithelial cells; actives raise or lower the signal
In short: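 Measured in human lung primary bronchial epithelial cells: IL-1a by ELISA at 24 h after dosing, with bidirectional fitting against DMSO.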

[14] = read-out: Monocyte Chemoattractant Protein-1 (MCP1), CCL2 (gene 6347); assay: BSK_3C_MCP1: BioMAP Diversity Plus: 3C Assay for Monocyte Chemoattractant Protein-1 (MCP1) Biomarker Activity (AID 2283017; active = hit-call score of the fitted dose curve at least 0.9, where 1 is the maximum; inactive = score below 0.9); details: primary human endothelial cells (HUVEC); actives raise or lower the signal
In short: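 HUVEC, 3C system; 24 h chemical exposure; MCP-1 by ELISA; bidirectional curve fit vs DMSO baseline.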

[15] = read-out: Monocyte Chemoattractant Protein-1 (MCP1), CCL2 (gene 6347); assay: BSK_4H_MCP1: BioMAP Diversity Plus: 4H Assay for Monocyte Chemoattractant Protein-1 (MCP1) Biomarker Activity (AID 2283018; active = hit-call score of the fitted dose curve at least 0.9, where 1 is the maximum; inactive = score below 0.9); details: primary human endothelial cells (HUVEC); actives raise or lower the signal
In short: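 Primary human umbilical vein endothelium is exposed to chemical for 24 h before MCP-1 is assayed by ELISA. Concentration-response fitted bidirectionally relative to DMSO.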

[16] = read-out: Human Leukocyte Antigen - DR isotype (HLADR), HLA-DRA (gene 3122); assay: BSK_3C_HLADR: BioMAP Diversity Plus: 3C Assay for Human Leukocyte Antigen - DR isotype (HLADR) Biomarker Activity (AID 2283019; active = hit-call score of the fitted dose curve at least 0.9, where 1 is the maximum; inactive = score below 0.9); details: primary human endothelial cells (HUVEC); actives raise or lower the signal
In short: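 HUVEC, 3C stimulation, 24 h post-dose; HLA-DR by ELISA; bidirectional curve fit vs DMSO baseline; gain or loss of signal scored.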

[17] = read-out: Interleukin-8 (IL8), CXCL8 (gene 3576); assay: BSK_3C_IL8: BioMAP Diversity Plus: 3C Assay for Interleukin-8 (IL8) Biomarker Activity (AID 2283020; active = hit-call score of the fitted dose curve at least 0.9, where 1 is the maximum; inactive = score below 0.9); details: primary human endothelial cells (HUVEC); actives raise or lower the signal
In short: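 Using DMSO-treated wells as the baseline, bidirectional curve fitting was applied to ELISA-measured IL-8 from human umbilical vein endothelial cultures sampled 24 h after compound addition.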

[18] = target: human Retinoic Acid Receptor gamma (RARg), RARG (gene 5916) (UniProt P13631); assay: ATG_RARg_TRANS: Attagene TRANS-FACTORIAL HepG2 Assay for human Retinoic Acid Receptor gamma (RARg) (AID 2283009)
In short: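 Gain-of-signal relative to DMSO is reported from fluorescent capillary electrophoresis of RT-PCR reporter products. These came from HepG2 cells expressing transfected RARg-GAL4 chimeras with UAS reporters, harvested 24 h after dosing.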

[19] = target: human Retinoic Acid Receptor beta (RARb), RARB (gene 5915) (UniProt P10826); assay: ATG_RARb_TRANS: Attagene TRANS-FACTORIAL HepG2 Assay for human Retinoic Acid Receptor beta (AID 2283004)
In short: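 Readout is reporter mRNA induction: RNA reverse-transcribed, PCR-amplified, FAM-labelled, HpaI-cut and resolved by capillary electrophoresis. Transiently transfected HepG2 cells carrying exogenous NR–Gal4 chimeras were dosed for 24 h; activity fitted upward relative to DMSO.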

Measured: AC50

Chain of human Thyroid Receptor alpha (THRa1), THRA (gene 7067) (P10827 whole entry, looked up, the tested form may be a part): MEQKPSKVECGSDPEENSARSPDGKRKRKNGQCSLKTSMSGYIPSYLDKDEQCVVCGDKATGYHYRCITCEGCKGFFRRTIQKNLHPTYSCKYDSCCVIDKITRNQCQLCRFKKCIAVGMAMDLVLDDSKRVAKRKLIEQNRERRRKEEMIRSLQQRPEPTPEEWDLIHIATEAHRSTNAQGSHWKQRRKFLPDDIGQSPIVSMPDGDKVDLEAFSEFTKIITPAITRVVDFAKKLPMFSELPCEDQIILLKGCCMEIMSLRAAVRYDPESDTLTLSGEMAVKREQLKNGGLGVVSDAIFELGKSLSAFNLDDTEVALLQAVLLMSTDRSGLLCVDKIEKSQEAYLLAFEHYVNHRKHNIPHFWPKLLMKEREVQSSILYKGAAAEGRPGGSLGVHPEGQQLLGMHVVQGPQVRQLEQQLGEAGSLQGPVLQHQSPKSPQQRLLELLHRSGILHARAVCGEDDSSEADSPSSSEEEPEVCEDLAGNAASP
Chain of human Peroxisome Proliferator-activated Receptor delta (PPARd), PPARD (gene 5467) (Q03181 whole entry, looked up, the tested form may be a part): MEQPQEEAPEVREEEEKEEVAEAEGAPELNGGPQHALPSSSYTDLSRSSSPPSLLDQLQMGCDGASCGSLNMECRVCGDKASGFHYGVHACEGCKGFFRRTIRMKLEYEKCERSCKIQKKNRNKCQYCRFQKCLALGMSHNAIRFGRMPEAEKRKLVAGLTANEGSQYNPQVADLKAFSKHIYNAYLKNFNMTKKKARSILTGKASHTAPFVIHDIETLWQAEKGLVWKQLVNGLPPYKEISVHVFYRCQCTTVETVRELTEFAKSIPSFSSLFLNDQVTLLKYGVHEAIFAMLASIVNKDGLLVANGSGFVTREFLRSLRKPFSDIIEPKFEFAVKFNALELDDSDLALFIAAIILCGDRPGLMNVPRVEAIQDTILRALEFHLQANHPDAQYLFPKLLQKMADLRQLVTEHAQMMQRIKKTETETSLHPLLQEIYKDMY
Chain of human RAR-related Orphan Receptor beta (RORb), RORB (gene 6096) (Q92753 whole entry, looked up, the tested form may be a part): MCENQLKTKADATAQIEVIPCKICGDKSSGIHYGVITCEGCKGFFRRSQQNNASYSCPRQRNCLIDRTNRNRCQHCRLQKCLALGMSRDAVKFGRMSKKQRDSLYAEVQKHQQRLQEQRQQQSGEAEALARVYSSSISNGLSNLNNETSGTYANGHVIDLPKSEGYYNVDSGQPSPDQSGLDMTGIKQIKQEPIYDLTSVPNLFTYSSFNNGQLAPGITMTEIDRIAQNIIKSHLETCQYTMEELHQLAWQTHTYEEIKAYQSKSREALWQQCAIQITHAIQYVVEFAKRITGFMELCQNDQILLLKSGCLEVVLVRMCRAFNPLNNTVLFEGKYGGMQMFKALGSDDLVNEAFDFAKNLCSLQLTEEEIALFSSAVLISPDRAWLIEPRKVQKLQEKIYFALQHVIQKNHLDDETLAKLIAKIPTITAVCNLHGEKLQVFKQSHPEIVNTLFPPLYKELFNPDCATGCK
Chain of human Retinoid X Receptor beta (RXRb), RXRB (gene 6257) (P28702 whole entry, looked up, the tested form may be a part): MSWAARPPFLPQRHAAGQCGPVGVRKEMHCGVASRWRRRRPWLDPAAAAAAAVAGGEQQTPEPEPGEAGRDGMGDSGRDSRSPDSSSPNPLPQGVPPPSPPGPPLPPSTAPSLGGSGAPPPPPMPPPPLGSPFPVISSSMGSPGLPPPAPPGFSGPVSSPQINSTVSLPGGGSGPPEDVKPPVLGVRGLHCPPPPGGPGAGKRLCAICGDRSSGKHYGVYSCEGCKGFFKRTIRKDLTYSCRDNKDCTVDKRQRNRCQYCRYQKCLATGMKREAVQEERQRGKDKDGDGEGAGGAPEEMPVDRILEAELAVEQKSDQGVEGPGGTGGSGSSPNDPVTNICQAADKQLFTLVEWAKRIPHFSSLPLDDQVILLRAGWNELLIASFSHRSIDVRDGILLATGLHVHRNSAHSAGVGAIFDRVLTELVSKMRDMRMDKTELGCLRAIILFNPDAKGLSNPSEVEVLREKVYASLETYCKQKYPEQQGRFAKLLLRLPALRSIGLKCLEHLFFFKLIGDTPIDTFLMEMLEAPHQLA
Chain of Retinoic acid receptor RXR-alpha (Homo sapiens) (P19793 whole entry, looked up, the tested form may be a part): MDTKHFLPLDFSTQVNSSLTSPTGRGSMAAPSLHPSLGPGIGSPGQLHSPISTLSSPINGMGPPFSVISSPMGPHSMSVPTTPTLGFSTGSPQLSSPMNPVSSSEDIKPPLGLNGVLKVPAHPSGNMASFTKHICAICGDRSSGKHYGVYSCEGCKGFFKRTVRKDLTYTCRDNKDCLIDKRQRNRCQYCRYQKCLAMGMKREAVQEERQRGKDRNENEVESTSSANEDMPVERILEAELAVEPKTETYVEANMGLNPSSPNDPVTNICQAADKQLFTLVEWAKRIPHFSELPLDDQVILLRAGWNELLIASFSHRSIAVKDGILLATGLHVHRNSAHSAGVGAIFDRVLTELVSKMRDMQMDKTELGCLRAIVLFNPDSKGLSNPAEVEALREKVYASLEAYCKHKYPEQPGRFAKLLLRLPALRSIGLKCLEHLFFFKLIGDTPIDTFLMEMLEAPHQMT
Chain of E-selectin (Homo sapiens) (P16581 whole entry, looked up): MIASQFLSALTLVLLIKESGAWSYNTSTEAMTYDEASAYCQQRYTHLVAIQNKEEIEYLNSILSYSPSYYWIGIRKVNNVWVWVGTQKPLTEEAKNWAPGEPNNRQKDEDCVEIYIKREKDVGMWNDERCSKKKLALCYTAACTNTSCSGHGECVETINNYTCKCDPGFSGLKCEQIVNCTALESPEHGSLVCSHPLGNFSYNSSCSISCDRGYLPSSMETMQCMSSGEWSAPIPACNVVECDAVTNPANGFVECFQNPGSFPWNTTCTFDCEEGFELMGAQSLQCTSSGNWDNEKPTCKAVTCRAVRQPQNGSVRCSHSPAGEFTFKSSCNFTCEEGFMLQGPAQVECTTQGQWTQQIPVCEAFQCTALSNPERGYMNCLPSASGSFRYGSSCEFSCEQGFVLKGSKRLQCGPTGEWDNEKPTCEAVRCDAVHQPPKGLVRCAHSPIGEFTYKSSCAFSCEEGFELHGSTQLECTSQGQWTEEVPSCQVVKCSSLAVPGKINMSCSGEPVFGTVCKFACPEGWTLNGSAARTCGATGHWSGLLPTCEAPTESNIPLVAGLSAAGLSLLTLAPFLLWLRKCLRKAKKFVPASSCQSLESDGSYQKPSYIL
Chain of Nuclear receptor subfamily 1 group I member 2 (Homo sapiens) (O75469 whole entry, looked up, the tested form may be a part): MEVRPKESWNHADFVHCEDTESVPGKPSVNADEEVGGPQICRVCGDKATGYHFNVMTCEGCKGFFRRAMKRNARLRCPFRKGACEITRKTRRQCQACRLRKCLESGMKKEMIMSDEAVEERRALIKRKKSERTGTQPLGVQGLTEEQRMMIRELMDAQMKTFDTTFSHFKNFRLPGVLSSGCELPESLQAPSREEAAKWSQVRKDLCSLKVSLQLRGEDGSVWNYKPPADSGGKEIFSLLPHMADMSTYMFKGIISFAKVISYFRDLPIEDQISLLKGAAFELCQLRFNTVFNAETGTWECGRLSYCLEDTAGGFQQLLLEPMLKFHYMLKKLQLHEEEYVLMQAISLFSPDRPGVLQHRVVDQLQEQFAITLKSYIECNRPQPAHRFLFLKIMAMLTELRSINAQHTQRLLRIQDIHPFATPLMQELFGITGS
Chain of human Peroxisome Proliferator-activated Receptor alpha (PPARa), PPARA (gene 5465) (Q07869 whole entry, looked up, the tested form may be a part): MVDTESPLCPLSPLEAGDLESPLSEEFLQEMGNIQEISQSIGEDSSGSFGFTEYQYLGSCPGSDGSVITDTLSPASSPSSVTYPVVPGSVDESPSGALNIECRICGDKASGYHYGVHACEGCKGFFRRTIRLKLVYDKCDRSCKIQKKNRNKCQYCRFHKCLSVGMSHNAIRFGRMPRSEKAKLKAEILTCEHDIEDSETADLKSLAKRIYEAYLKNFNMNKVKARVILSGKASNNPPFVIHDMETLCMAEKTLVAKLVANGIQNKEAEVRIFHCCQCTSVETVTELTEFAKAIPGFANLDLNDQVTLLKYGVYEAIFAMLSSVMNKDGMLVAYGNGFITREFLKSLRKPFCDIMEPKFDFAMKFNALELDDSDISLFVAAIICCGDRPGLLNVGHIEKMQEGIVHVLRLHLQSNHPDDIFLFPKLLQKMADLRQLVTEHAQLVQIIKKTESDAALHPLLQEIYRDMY
Chain of human RAR-related Orphan Receptor gamma (RORg), RORC (gene 6097) (P51449 whole entry, looked up, the tested form may be a part): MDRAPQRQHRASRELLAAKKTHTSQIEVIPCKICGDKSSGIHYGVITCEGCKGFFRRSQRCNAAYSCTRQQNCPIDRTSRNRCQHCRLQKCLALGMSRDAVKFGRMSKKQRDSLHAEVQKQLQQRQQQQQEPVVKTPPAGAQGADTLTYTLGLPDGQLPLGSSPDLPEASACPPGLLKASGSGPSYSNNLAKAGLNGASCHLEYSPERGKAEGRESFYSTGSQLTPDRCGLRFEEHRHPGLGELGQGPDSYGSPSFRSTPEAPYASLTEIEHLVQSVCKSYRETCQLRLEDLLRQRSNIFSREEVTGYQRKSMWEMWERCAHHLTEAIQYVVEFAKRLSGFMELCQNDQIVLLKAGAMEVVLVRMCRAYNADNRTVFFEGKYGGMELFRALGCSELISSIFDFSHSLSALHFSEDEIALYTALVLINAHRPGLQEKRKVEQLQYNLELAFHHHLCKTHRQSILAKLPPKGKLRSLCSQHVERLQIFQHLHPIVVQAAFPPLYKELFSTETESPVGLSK
Chain of Peroxisome proliferator-activated receptor gamma (Homo sapiens) (P37231 whole entry, looked up, the tested form may be a part): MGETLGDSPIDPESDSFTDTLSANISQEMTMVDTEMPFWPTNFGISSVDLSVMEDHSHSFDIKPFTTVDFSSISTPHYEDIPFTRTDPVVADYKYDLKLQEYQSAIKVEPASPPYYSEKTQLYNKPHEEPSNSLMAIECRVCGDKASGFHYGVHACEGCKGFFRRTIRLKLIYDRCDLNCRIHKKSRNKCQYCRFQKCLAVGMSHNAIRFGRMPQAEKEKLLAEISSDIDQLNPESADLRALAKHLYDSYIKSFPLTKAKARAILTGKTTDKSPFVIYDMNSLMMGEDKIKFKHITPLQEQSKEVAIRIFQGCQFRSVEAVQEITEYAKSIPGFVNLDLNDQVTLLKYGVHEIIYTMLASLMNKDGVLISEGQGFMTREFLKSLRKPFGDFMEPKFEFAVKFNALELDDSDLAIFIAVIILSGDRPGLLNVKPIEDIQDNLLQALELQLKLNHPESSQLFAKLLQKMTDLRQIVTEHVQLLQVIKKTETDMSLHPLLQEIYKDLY

Nc1ccc(S(=O)(=O)O)c(N)c1
inactive: [1] | [2]

CC(C)[C@@H]1CC[C@@H](C)CC1=O
inactive: [1] | [3] | [4]

CC(C#N)(CCC(=O)O)N=NC(C)(C#N)CCC(=O)O (stereo not drawn)
inactive: [1] | [3] | [5] | [2] | [6]

CC(C)(C)c1n[nH]c(=S)n(N)c1=O
inactive: [1] | [3] | [2] | [6]

Cc1ccc(Nc2ccc(O)c3c2C(=O)c2ccccc2C3=O)cc1
not listed: [1] | [2] | [4] | [5] | [18] | [19]
inactive: all other assays above

CCC(C(=O)NC(N)=O)c1ccccc1 (stereo not drawn)
inactive: [1] | [3] | [6]

CN(C)CCOCCN(C)C
inactive: [1] | [3] | [4]

CC(=O)OCc1ccc2c(c1)OCO2
inactive: [1] | [4] | [5] | [2]

CCn1c2ccccc2c2cc(N)ccc21
active: [9] 13.3 µM | [10] 22.9 µM | [3] 4.67 µM | [2] 14.3 µM | [14] 0.641 µM | [15] 0.812 µM | [16] 1.57 µM
inactive: [7] | [8] | [11] | [6] | [12] | [13] | [17]

COCCOCCOCCOCCOCCO
inactive: [1] | [4] | [5]

NNc1nc(-c2ccc(N)cc2)cs1
inactive: [1] | [10] | [2]

O=C(COc1ccc(Cl)cc1)N1CCN(Cc2ccc3c(c2)OCO3)CC1
inactive: [1] | [2]

OCCN1CCNCC1
inactive: [7]

COc1ccc(O)cc1
inactive: [1] | [10] | [6]

O=C1OC2(c3cc(Br)c(O)c(Br)c3Oc3c2cc(Br)c(O)c3Br)c2c(Cl)c(Cl)c(Cl)c(Cl)c21
inactive: [7] | [4]
active: [8] 7.39 µM | [9] 8.03 µM | [10] 34.7 µM | [3] 4.84 µM | [12] 5.06 µM | [13] 0.967 µM | [14] 4.82 µM | [15] 1.57 µM | [16] 2.68 µM | [17] 13.2 µM

CC1COc2ccccc2N1C(=O)C(Cl)Cl (stereo not drawn)
active: [9] 5.24 µM | [3] 6.46 µM | [12] 20 µM | [13] 5.26 µM | [16] 7.04 µM
inactive: [7] | [8] | [10] | [11] | [14] | [15] | [17]

O=CCCc1ccccc1
active: [3] 28.4 µM
inactive: [1] | [18]

COc1ccc(Cl)cc1C
inactive: [1] | [3] | [5] | [11] | [6]

OCc1cccnc1
inactive: [1] | [3] | [4] | [6]

NC(=O)NC1NC(=O)NC1=O (stereo not drawn)
inactive: [1] | [3] | [11] | [2]

CCCCC/C=C/C=C/C=O
inactive: [7] | [3] | [11] | [6]
active: [8] 32.8 µM | [9] 20 µM | [10] 9.8 µM | [12] 30.1 µM | [13] 20 µM | [14] 29.4 µM | [15] 36.3 µM | [16] 20 µM | [17] 31.8 µM

O=c1[nH]nnc2ccccc12
inactive: [1] | [3] | [11] | [6]

O=C(O)CCCCCCCCCCC(=O)O
inactive: [1] | [3] | [4]

Cc1ccc2sc3cccc(C)c3c2c1
inactive: [1] | [5] | [2] | [6]

CC(=O)[C@H]1CC[C@H]2[C@@H]3CC=C4C[C@@H](O)CC[C@]4(C)[C@H]3CC[C@]12C
active: [9] 7.47 µM and 6.54 µM | [3] 4.3 µM
not listed: [1] | [2] | [4] | [5] | [11] | [18] | [19]
inactive: all other assays above

CC(C)[C@H]1CC[C@@H](C)CC1=O
inactive: [1] | [3] | [11] | [2]

OCCOCCOCCOCCO
inactive: [1] | [11]

Sc1nc(S)nc(S)n1
inactive: [1] | [3] | [4] | [5] | [2]

Nc1ccc(S(N)(=O)=O)cc1
inactive: [1] | [3]

CCC(=O)OCc1ccccc1
not listed: [1] | [2] | [10] | [18] | [19]
inactive: all other assays above

CCCCO
inactive: [1] | [4] | [11] | [6]

CC1CCC(C(C)(C)O)CC1 (stereo not drawn)
inactive: [1] | [3] | [4] | [5] | [2] | [6]

CC1(CO)CN(c2ccccc2)NC1=O (stereo not drawn)
inactive: [7] | [19] | [10] | [3] | [5]

CC(=O)C(=O)O
inactive: [7] | [19] | [3] | [4] | [5] | [11] | [2]
